RGS12 GoLoco inh: qHTS Assay for Inhibitors of RGS12 GoLoco Motif Activity (Red Fluorophore). Guanine nucleotide-binding protein G(i) subunit alpha-1 (Homo sapiens), P63096. Gai1:RGS12 GoLoco peptide FP, rhodamine, 10 min. Potency, µM (series often up to 61.6 µM), without a hit: at the top dose activity, negative = inhibition, usual class: inhibitors. 230,000 compounds, 0.44% hits; active = well fitted inhibition curve with a large enough effect, not every such curve was filed as active; inactive = no such curve, though single readings can be large or run the other way; also: nearly all actives have a fitted effect of over 30% in size
Target sequence (P63096 whole entry, looked up): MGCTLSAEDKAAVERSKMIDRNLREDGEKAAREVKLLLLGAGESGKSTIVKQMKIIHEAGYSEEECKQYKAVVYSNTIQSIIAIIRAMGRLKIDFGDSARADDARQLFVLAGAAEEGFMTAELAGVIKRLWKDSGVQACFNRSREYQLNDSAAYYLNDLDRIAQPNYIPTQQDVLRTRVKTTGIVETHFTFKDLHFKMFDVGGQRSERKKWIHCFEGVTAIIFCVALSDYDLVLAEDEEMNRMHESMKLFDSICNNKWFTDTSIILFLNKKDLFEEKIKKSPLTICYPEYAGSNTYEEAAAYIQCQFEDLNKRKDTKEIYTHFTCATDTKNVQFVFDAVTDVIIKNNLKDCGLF
Tau fluor cs: Counterscreen qHTS for Inhibitors of Tau Fibril Formation, Fluorescence Polarization; tau K18 P301L Alexa594 fluorescence, heparin fibrillization; Potency, µM (doses to about 57.7 µM), inactives show at the top dose activity change, negative = decrease; 280,000 compounds, 0.93% hits; AID 1463, 2008; also: nearly all actives have a fitted effect of over 55% in size
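Human K18 P301L tau (15 uM unlabeled plus 0.24 uM Alexa 594-labeled, final) in 100 mM sodium acetate pH 7 was mixed with compound and 20 uM heparin and incubated 6 hr at 37 C.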
Tau FP inhib: qHTS for Inhibitors of Tau Fibril Formation, Fluorescence Polarization; Microtubule-associated protein tau (Homo sapiens), P10636; K18 P301L tau heparin fibrillization, Alexa594 FP, 6 h; Potency, µM (titrated, usually from 57.7 µM), inactives show at the highest dose activity, negative = inhibition, usual class: inhibitors; 280,000 compounds, 0.39% hits; AID 1468, 2008; also: nearly all actives have a fitted effect of over 55% in size
Target sequence (P10636 561-689 P618L limits assumed): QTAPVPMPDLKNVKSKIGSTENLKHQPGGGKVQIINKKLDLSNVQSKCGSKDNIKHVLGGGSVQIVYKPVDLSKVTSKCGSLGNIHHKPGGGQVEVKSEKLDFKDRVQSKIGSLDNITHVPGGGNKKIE
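FP of Alexa 594-tau after heparin (20 uM) induction. Substrate: human K18 P301L, 15 uM unlabeled, 0.24 uM labeled. Buffer 100 mM sodium acetate pH 7. 6 hr, 37 C.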
Tau ThT inhib: qHTS for Inhibitors of Tau Fibril Formation, Thioflavin T Binding; Microtubule-associated protein tau (Homo sapiens), P10636; Potency, µM (doses to about 57.4 µM), for inactives: at the highest dose activity, negative = inhibition, usual class: inhibitors; recombinant tau K18 P301L (four-repeat tau fragment), heparin-induced fibrillization, ThT fluorescence; AID 1460, 2008; 270,000 compounds, 2.1% hits; also: nearly all actives have a fitted effect of over 55% in size
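Heparin-induced fibrillization of the P301L-mutant K18 repeat-domain fragment of human tau was followed by ThT binding in quantitative high-throughput format.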
TRb SRC2 PPI: qHTS for Inhibitors of the Interaction of Thyroid Hormone Receptor and Steroid Receptor Coregulator 2. TRbeta-SRC2 peptide binding, fluorescence polarization; receptor liganded with 1 µM T3. Potency, µM (top dose mostly 106 µM), inactives show top-dose activity change, negative = inhibition, actives largely listed as inhibitors. 280,000 compounds, 0.065% hits. AID 1469, 2008;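 also: plate controls were bound peptide for no effect and peptide without receptor for full effect; nearly all actives have a fitted effect of over 50% in size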
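Compounds were added to 0.6 uM TRb ligand-binding domain and 20 nM Texas Red-labeled SRC2 peptide in Tris buffer containing 1 uM T3, incubated 5 hr at ambient temperature, then read by fluorescence polarization.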
TR SRC2 fluor cs: Total Fluorescence Counterscreen for Inhibitors of the Interaction of Thyroid Hormone Receptor and Steroid Receptor Coregulator 2 | 280,000 compounds, 0.29% hits | TRb/SRC2 Texas Red total fluorescence interference | Potency, µM (highest dose often 106 µM), without a hit: top-dose fluorescence change, negative = quenching; active = well fitted curve in either direction with a large enough effect; inconclusive = small, poorly fitted or top-dose-only effect
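Flags fluorescent or light-absorbing compounds by total fluorescence, S + 2P, at 555 nm excitation and 632 nm emission. Mixture: 20 nM Texas Red SRC2 peptide, 0.6 uM human TRb LBD, 1 uM T3, 5% DMSO; compound exposure 5 h at ambient temperature.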
The depositor's hits bear a star; ? = inconclusive; . = no result shown; ! = a repeat was not active; [ ] = another dose, or the depositor's remark. Rows were chosen to be rich in hits. Some 3.2% of all compounds tested hit in one or more screens of this group. Unless noted, calls follow the shape of the dose curve; as a rule, active = well fitted curve in the direction sought with a large enough effect; inconclusive = small, poorly fitted or top-dose-only effect, or another doubt; inactive = no such curve, though single readings can be large; an effect the other way counts as inactive or inconclusive. Unless noted, % is scaled to controls: 0 for no effect and ±100 for the full control effect; potency is read from the fitted curve at half-maximal effect.

SMILES	RGS12 GoLoco inh	Tau fluor cs	Tau FP inhib	Tau ThT inhib	TRb SRC2 PPI	TR SRC2 fluor cs
CC(=O)Nc1ccc(SCC(c2ccccc2)N2CCN(CC(C)C)CCC2=O)cc1 (stereo not drawn)	.	.	.	.	-3%	0%
COc1ccc(CCNC(=O)C(=O)NCC(c2cccs2)S(=O)(=O)c2ccc(F)cc2)cc1 (stereo not drawn)	.	-15%	-5%	-2%	0%	-1%
COC(=O)c1cc2oc3ccccc3c2n1Cc1cc(C)ccc1C	.	-7%	-6%	-2%	-9%	22µM*[quencher]
O=C1CCCCC/C1=N/Nc1ccc(OCc2ccccc2)cc1	10%	?	4%	11µM*	4%	0%
CC(C)(C)c1cc(C(C)(C)C)c(O)c(C(C)(C)C)c1	.	.	.	.	3%[201 µM]	3%[201 µM]
Oc1ccc(/C=N/n2cc(-c3ccccc3)[nH]c2=S)cc1	11%	?	3%	10µM*	3%	-8%
CC(=O)c1ccc(N2CCN(C(=O)C3CCN(S(=O)(=O)c4cccc5nonc45)CC3)CC2)cc1	.	-6%	11%	-15%	0%	0%
CCCNC(=O)c1c[nH]c2ccc(S(=O)(=O)N(C)c3ccc(OCC)cc3)cc2c1=O	0%	?	14µM*	-2%	0%	-7%
CCN1C(=O)/C(=C\c2ccc(-c3ccc([N+](=O)[O-])cc3OC)o2)SC1=Nc1cccc(C(=O)O)c1	14%	?	-17%	14µM*	-2%	3%
COC(=O)C1=C(C)N=C2SC(C#N)=C(N)N2C1c1ccc(OCc2ccccc2)cc1 (stereo not drawn)	8%	7.9µM*[quencher]	?	?	1%	-4%
O=C(/C=C/c1ccc(Br)cc1)NC(=S)NNC(=O)c1ccco1	5%	-29%	1%	16µM*	-6%	-1%
CCCCOCCCNC(=S)Nc1ccc(S(=O)(=O)N2CCOCC2)cc1	1%	-20%	?	-1%	1%	2%
Cc1[nH]n(C(N)=S)c(=O)c1N=Nc1ccc2ccccc2c1	19%	?	3%	2.8µM*	-4%	-6%
CNc1cc([N+](=O)[O-])ccc1OCc1ccccc1	4%	?	-4%	11µM*	-8%	0%
COc1cc(-c2nc(-c3ccccc3)c(-c3cccs3)[nH]2)cc(OC)c1O	1%	14µM*[quencher]	9%	?	5%	-10%
COc1cc([C@@H]2c3cc4c(cc3[C@@H](O[C@@H]3O[C@H]5CO[C@@H](C)O[C@@H]5[C@@H](O)[C@H]3O)[C@@H]3COC(=O)[C@@H]23)OCO4)cc(OC)c1O	28µM*	6%	2%	4%	-4%	-1%
O=C(OCc1csc(Nc2ccccc2)n1)c1ccc(Cl)cc1	-5%	13µM*[quencher]	?	?	-9%	-5%
CS/C(N)=N/N=C/c1cc(Br)cc(Br)c1O	7%	?	?	?	0%	-3%
Cc1ccccc1NC(=O)c1sc2nc(-c3cc4ccccc4oc3=O)[nH]c(=O)c2c1C	.	-3%	-8%	1%	-5%	6%
CSCC[C@@H](N)C(=O)O	8%	-2%	-11%	-1%	-5%	0%
O=S(=O)(Nc1cc(O)cc2cccnc12)c1ccc(Br)s1	.	.	.	.	-20%	-5%
O=C1C=C(NCc2ccc(Cl)cc2)CC(c2ccco2)C1 (stereo not drawn)	6%	-6%	-7%	-5%	-7%	1%
CCOC(=O)CC1=CC(C)(CC(=O)OCC)C(C#N)(C#N)C(N)=C1C#N (stereo not drawn)	6%	-26%	?	28µM*	11%	-2%
O=[N+]([O-])c1ccc(O)c(C=Nc2ccc3nc(-c4ccccc4)[nH]c3c2)c1	23%	-29%	11%	?	-12%	-4%
NS(=O)(=O)c1ccc(N=Nc2c(O)ccc3ccccc23)cc1	11%	-26%	0%	1.1µM*	-13%	-4%
SMILES	RGS12 GoLoco inh	Tau fluor cs	Tau FP inhib	Tau ThT inhib	TRb SRC2 PPI	TR SRC2 fluor cs
O=C(Nc1nc2ccc(F)cc2s1)c1nc(S(=O)(=O)Cc2ccccc2F)ncc1Cl	.	-21%	-11%	10µM*	-4%	-3%
Cc1ccc(C(=O)NCCSc2c[nH]c3ccccc23)cc1C	.	16µM*[quencher]	6%	?	-7%	-1%
COc1cc(/C=C2\SC(=S)N(C(Cc3ccccc3)C(=O)O)C2=O)ccc1O (stereo not drawn)	196%	-17%	2%	11µM*	29%	22%
Clc1ccc(CCNC(c2nnc(-c3ccccc3)o2)c2ccccc2Cl)cc1 (stereo not drawn)	.	-6%	-3%	-7%	-1%	0%
COCCN1CCc2[nH]c(=S)[nH]c(=O)c2C1	-12%	-6%	1%	-9%	0%	-38%
Cc1nc2ncccn2c1-c1csc(Nc2ccccc2)n1	6%	?	4%	?	-6%	-1%
COc1cccc([C@@H]2Oc3ccc(Br)cc3C[C@H]2OC(=O)Nc2ccc(OC(F)F)cc2)c1	-9%	?	-9%	-18%	-2%	0%
C/C(=N\NC(=O)c1nc2ccccn2c1C)c1cc2ccccc2o1	11%	-1%	4%	?	10%	0%
Nc1cc(N2CCCCC2)nc(N)[n+]1OS(=O)(=O)[O-]	2%	-19%	-4%	-17%	-1%	-1%
Cc1cccc2cc3c(N)c(C#N)sc3nc12	13%	?	?	13µM*	-5%	-3%
O=C1C=C(Nc2ccccc2)c2ccccc2C1=O	8%	-19%	-14%	?	-14%	-2%
CCOc1ccc(NC(=O)CCc2nnc3n(C)c(=O)c4sccc4n23)cc1	.	-16%	4%	?	30%[53 µM]	0.035µM*[quencher]
COCCn1c(=O)sc2ccccc2c1=O	-5%	6%	4%	-3%	7%	0%
COC(=O)N1CC=CC1(C)C(=O)NCc1ccc(C)o1 (stereo not drawn)	-38%	-19%	?	22µM*	11%	4%
COc1ccc(CNC(=O)Nc2ccc([N+](=O)[O-])cc2)cc1	.	.	.	.	0%	-1%
COC(=O)C1=C(C)NC(C)=C(C(=O)OCCSc2ccccc2)[C@@H]1C	3%	16µM*[quencher]	10%	-19%	9%	0%
